Results from PubChem BioAssay (NCI).
The panel holds about 79,000 compounds, 15% with a hit somewhere; the sample as a whole holds those more often. Cut-off read from the data, not from the text of the source: active = growth inhibition above about 70%; inactive = the rest.

Columns and labels:
[1] = NCI Yeast Anticancer Drug Screen. Data for the rad50 strain (AID 155);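 note: 0% = growth of vehicle-only cultures of the same strain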; settings: S. cerevisiae rad50 strain growth inhibition; at 50.0 µM; hits give high values
Outline: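 Compounds were tested on a yeast strain with an engineered DNA damage repair alteration; the reported value is growth inhibition normalised to vehicle treatment.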

[2] = NCI Yeast Anticancer Drug Screen. Data for the mec2-1 strain (AID 157); settings: S. cerevisiae mec2-1 strain, at 50.0 µM, hits give high values
Outline: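 Growth inhibition is read against vehicle-treated controls after compound exposure of the mec2-1 yeast strain, which is defective in DNA damage repair or cell cycle control.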

[3] = NCI Yeast Anticancer Drug Screen. Data for the sgs1 mgt1 strain (AID 161);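 note: 0% = growth of cultures given vehicle only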; settings: S. cerevisiae sgs1 mgt1 strain, at 50.0 µM, hits give high values
Outline: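 Growth of a repair-deficient yeast mutant was monitored after compound treatment and expressed as inhibition relative to vehicle-treated cultures.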

[4] = NCI Yeast Anticancer Drug Screen. Data for the cln2 rad14 strain (AID 165);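 note: 0% = growth equal to vehicle treated cultures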; settings: S. cerevisiae cln2 rad14 strain, at 50.0 µM, hits give high values
Outline: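 Growth inhibition, relative to vehicle-treated controls, is the read-out. The test organism is a yeast strain with defined genetic alterations, cln2 rad14.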

[5] = NCI Yeast Anticancer Drug Screen. Data for the bub3 strain (AID 167); settings: S. cerevisiae bub3 mutant strain, at 50.0 µM, hits give high values
Outline: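 Growth of a checkpoint-deficient yeast mutant is measured after compound exposure. Values represent inhibition relative to vehicle.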

[6] = NCI Yeast Anticancer Drug Screen. Data for the mlh1 rad18 strain (AID 175); settings: S. cerevisiae mlh1 rad18 strain growth inhibition; at 50.0 µM; hits give high values
Outline: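 Cells of a genetically altered yeast strain, deficient in DNA damage repair, were treated with compound. Their growth was then compared with that of vehicle-treated cultures to give inhibition.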

Measured: growth inhibition

O=[N+]([O-])C(C(Cl)=C(Cl)Cl)=C(n1nnc2ccccc21)n1nnc2ccccc21
inactive: [1] 40.6% | [2] 34.9% | [3] 25.3% | [4] 27.1% | [5] 19% | [6] 21.1%

CCCC1OCC(CC)([N+](=O)[O-])CO1 (centres undefined)
inactive: [1] 19.6% | [2] 15.7% | [3] 18.1% | [4] 9.3% | [5] -0.85% | [6] -5.7%

Cc1ccc(Cl)cc1N=C=S
inactive: [1] -22% | [2] -18.8% | [3] 6% | [4] -4.6% | [5] -38.4% | [6] -11.2%

C[Si](C)(C)Nc1ncnc2c1ncn2[Si](C)(C)C
inactive: [1] 14.6% | [2] 4.85% | [3] 21.6% | [4] -9.3% | [5] 2.85% | [6] 7.05%

CCOC(=O)CCCN(c1ccc(OC)c(OC)c1)S(=O)(=O)c1ccc(C)cc1
inactive: [1] 32.1% | [2] 12.7% | [3] 43% | [4] 18.8% | [5] 16.4% | [6] 34.2%

Cc1ccccc1NCC(C)O (centres undefined)
inactive: [1] -3.05% | [2] 6.15% | [3] -5.9% | [4] -84.5% | [5] -20.4% | [6] -32%

CC(O)CC(C)CO (centres undefined)
inactive: [1] 23.1% | [2] -20.3% | [3] -9.5% | [4] -55.5% | [5] 15.2% | [6] 18%

C/C(CC(=O)N1CCCCC1)=N\NC(N)=S
inactive: [1] -6.95% | [2] -9.45% | [3] -18.9% | [4] -10.5% | [5] 2.2% | [6] -18.2%

O=C(Nc1ccc(C(F)(F)F)cc1)NC(F)(F)F
inactive: [1] -61.1% | [2] -6.7% | [3] -38.1% | [4] -16.6% | [5] -3.65% | [6] -46.3%

C=CCN1C(=O)C/C(=C2/CCC(=O)N2CC=C)C1=O
inactive: [1] -11.1% | [2] -27.4% | [3] -16% | [4] 3.6% | [5] 1.8% | [6] -9.8%

CC1=C/C(=N/Nc2ccc([N+](=O)[O-])cc2[N+](=O)[O-])CC(C)(C)C1
inactive: [1] -21.3% | [2] -27.2% | [3] 18.4% | [4] -41% | [5] 3.1% | [6] 3.5%

COc1cc(OC)c(NC(=O)CC2SC(N)=NC2=O)cc1Cl (centres undefined)
inactive: [1] 9.75% | [2] 6.85% | [3] 20.2% | [4] 11% | [5] 25.4% | [6] 20.6%

O=C(O)C1C2CCC(O2)C1C(=O)Nc1cccc2cccnc12 (centres undefined)
inactive: [1] 15.3% | [2] 12.4% | [3] -10.2% | [4] -1.15% | [5] 22.5% | [6] 17.8%

c1ccc(Sc2cc(Sc3ccccc3)c3cccccc2-3)cc1
inactive: [1] 17.9% | [2] -21.9% | [3] -27.4% | [4] -6.05% | [5] 5.25% | [6] 3.2%

Cn1c2nc(=O)n(-c3ccccc3)c(=O)c-2nc2c1CCCC2
inactive: [1] -4.95% | [2] -10.7% | [3] 1.55% | [4] -6.45% | [5] 3.9% | [6] -60.7%

O=C(O)c1ccc(/C=N\N(CCO)C2=NCCN2)cc1
inactive: [1] 0% | [2] -4% | [3] -23.8% | [4] -31.5% | [5] -0.35% | [6] 6.4%

CCOc1ccccc1NC(=O)C1=C(C)NC(C)=C(C(=O)Nc2ccccc2OCC)C1c1ccc2c(c1)OCO2
inactive: [1] 9.5% | [2] 44.5% | [3] 41.3% | [4] 23.2% | [5] 43.1% | [6] 39.9%

NC(Cc1cccc([N+](=O)[O-])c1)C(=O)O (centres undefined)
inactive: [1] -57.8% | [2] -29.5% | [3] -35.2% | [4] -48.3% | [5] 13.3% | [6] -3.8%

Cc1nc(C)c(C(=O)NNC(=O)Cc2ccccc2)cc1C(=O)NNC(=O)Cc1ccccc1
inactive: [1] -32% | [2] 1.35% | [3] -0.9% | [4] 15.5% | [5] -5.55% | [6] -32.4%
